A short description of assay [1]: Quantitative High-Throughput drug screen in 47 multiple myeloma cell lines against the NCATS MIPE library collection: KMS28PE_JCRB cell viability assay (AID 1918983). Further: nearly all actives have a fitted effect of over 35% in size. In a few lines: (§1)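 Plated at 500 cells per well, myeloma lines received MIPE 4.0 compounds by pin tool. Following 48 h culture at 37 °C, CellTiter-Glo luminescence gave viability relative to DMSO and media-only controls.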

Assay [2] is described as follows: Quantitative High-Throughput drug screen in 47 multiple myeloma cell lines against the NCATS MIPE library collection: L363_DSMZ cell viability assay (AID 1918984). Further: nearly all actives have a fitted effect of over 40% in size. In a few lines:
as §1

The nature of assay [3]: Quantitative High-Throughput drug screen in 47 multiple myeloma cell lines against the NCATS MIPE library collection: KMS34_JCRB cell viability assay (AID 1918985). Further: nearly all actives have a fitted effect of over 40% in size. In a few lines: as §1
Assay [4] in a line: Quantitative High-Throughput drug screen in 47 multiple myeloma cell lines against the NCATS MIPE library collection: OCIMY7_PLB cell viability assay (AID 1918987). Further: nearly all actives have a fitted effect of over 65% in size. Conditions: OCI-MY7 myeloma viability, CellTiter-Glo ATP, 48 h; viability (% of DMSO): at 45.8 µM (top of the series). Summed up: as §1
Assay [5] is described as follows: Quantitative High-Throughput drug screen in 47 multiple myeloma cell lines against the NCATS MIPE library collection: OCIMY5_PLB cell viability assay (AID 1918988). Further: nearly all actives have a fitted effect of over 65% in size. Summed up:
as §1

Assay [6] is described as follows: Quantitative High-Throughput drug screen in 47 multiple myeloma cell lines against the NCATS MIPE library collection: U266_ATCC cell viability assay (AID 1919864). Further: nearly all actives have a fitted effect of over 35% in size. In a few lines: as §1
Assay [7] can be described thus: Quantitative High-Throughput drug screen in 47 multiple myeloma cell lines against the NCATS MIPE library collection: XG6_PLB cell viability assay (AID 1919865). Further: nearly all actives have a fitted effect of over 40% in size. In a few lines:
as §1

The nature of assay [8]: Quantitative High-Throughput drug screen in 47 multiple myeloma cell lines against the NCATS MIPE library collection: OPM1_PLB cell viability assay (AID 1918989). Further: nearly all actives have a fitted effect of over 40% in size. In a few lines:
as §1

A short description of assay [9]: Quantitative High-Throughput drug screen in 47 multiple myeloma cell lines against the NCATS MIPE library collection: SKMM1_PLB cell viability assay (AID 1919863). Further: nearly all actives have a fitted effect of over 35% in size. Conditions: SKMM1 myeloma viability, CellTiter-Glo ATP, 48 h; viability: stronger effect = lower value. In a few lines:
as §1

Molecules are shown by their SMILES. Records with an inconclusive call do not appear. Unmarked numbers belong to inactive results. The source made the active and inactive calls. The call rests on the fitted dose curve; in most records, active means well fitted cell-killing curve with a large enough effect; inconclusive means small, poorly fitted or top-dose-only effect, or effect the other way; inactive means no such curve, though single readings can be large or run the other way.
Potency means the concentration at half of the fitted maximal effect.

As to `CCOc1cc2ncc(C#N)c(Nc3ccc(OCc4ccccn4)c(Cl)c3)c2cc1NC(=O)C=CCN(C)C`, the Potency is 13200 nM (active) in assay [1]; 469 nM (active) in assay [2]; 10500 nM (active) in [3]; 52.6 nM (active) in assay [4]; 833 nM (active) in [5]; 13200 nM (active) in [6]. The Potency in assay [7] is 18.7 nM (active).
In the case of `COc1ccc(C[C@@H](C)[C@@H](C)Cc2ccc(OC)c(OC)c2)cc1OC`, the Potency in assay [1] was 332 nM (active); in assay [2], 166 nM (active); in assay [4], 296 nM (active); in [5], 469 nM (active); in assay [8], 264 nM (active); in assay [9], 372 nM (active). The Potency is 935 nM (active) in assay [6] and 264 nM (active) in assay [7].
Turning to `CC(=O)N[C@@H]1[C@H](O[C@@H]2c3ccc(c(Cl)c3)Oc3cc4cc(c3O[C@H]3O[C@H](CO)[C@@H](O)[C@H](O)[C@H]3NC(=O)CCCCCCCC(C)C)Oc3ccc(cc3Cl)C[C@H]3NC(=O)[C@H](N)c5ccc(O)c(c5)Oc5cc(O)cc(c5)[C@H](NC3=O)C(=O)N[C@H]4C(=O)N[C@H]3C(=O)N[C@@H]2C(=O)N[C@@H](C(=O)O)c2cc(O)cc(O[C@H]4O[C@H](CO)[C@@H](O)[C@H](O)[C@H]4O)c2-c2cc3ccc2O)O[C@H](CO)[C@@H](O)[C@@H]1O`, the Potency entry in [1], in assay [2] and in assay [3] was “inactive” each time. Further, the viability in assay [9] was 107%.
In the case of `NC(=O)Nc1cc(-c2ccc(CN3CCOCC3)cc2)sc1C(N)=O`, the Potency was 18700 nM (active) in assay [1]; 5900 nM (active) in assay [2]; 4180 nM (active) in [3]; 83.3 nM (active) in assay [4]; 37.2 nM (active) in assay [5]; 3720 nM (active) in assay [8]. The Potency is 16600 nM (active) in assay [6] and 743 nM (active) in [7].
Take `CC(=O)SCC(Cc1ccccc1)C(=O)NCC(=O)OCc1ccccc1` (stereo not drawn): the Potency in assay [1] was 7430 nM (active); in assay [2], 5900 nM (active); in assay [4], 3720 nM (active); in assay [5] it was 2640 nM (active); in [8] it was 5260 nM (active); in assay [9] it was 10500 nM (active). In addition, the figures for the Potency in assay [6] and in [7] were 1320 nM (active) and 1050 nM (active), respectively.
On to `CCN(CC)CCNC(=O)c1c(C)[nH]c(C=C2C(=O)Nc3ccc(F)cc32)c1C`, for which the Potency in assay [1] was 5400 nM (active); in assay [2], 540 nM (active); in assay [3], 6050 nM (active); in assay [4], 171 nM (active); in assay [5], 8550 nM (active); in [8] it was 1520 nM (active). Besides, the Potency in assay [9] was 27000 nM (active); in assay [6] it was 3400 nM (active); in [7], 1710 nM (active).
Regarding `CCNC(=O)c1cc2c(-c3cc(OCCN4CCCC4)c(Cl)cc3Cl)nc(N)nc2s1`, the Potency in assay [1] is 1870 nM (active); in assay [2] it was 418 nM (active); in assay [3] it was 1320 nM (active); in [4], 372 nM (active); in assay [5], 743 nM (active); in assay [8], 833 nM (active). Also, the Potency in assay [9] was 2350 nM (active); in [7], 1660 nM (active).
Turning to `Cn1cc(-c2cnn3c(N)c(Br)c([C@H]4CCCNC4)nc23)cn1`, the Potency in assay [1] is 13200 nM (active); in assay [2], 59 nM (active); in assay [3], 935 nM (active); in assay [4] it was 1180 nM (active); in [5], 332 nM (active); in [8], 833 nM (active). The results for the Potency in [6] and in assay [7] were 7430 nM (active) and 264 nM (active), respectively.
Turning to `Cn1c(Nc2ccc(C(F)(F)F)cc2)nc2cc(Oc3ccnc(-c4ncc(C(F)(F)F)[nH]4)c3)ccc21`, the Potency in assay [1] was 23500 nM (active); in assay [2] it was 16600 nM (active); in assay [4], 3720 nM (active); in assay [5] it was 9350 nM (active); in assay [8], 16600 nM (active); in assay [9], 20900 nM (active). Moreover, the Potency was 6620 nM (active) in [6] and 5900 nM (active) in [7].
On to `NC(=O)Nc1sc(-c2ccc(F)cc2)cc1C(N)=O`, for which the Potency in [1] was 18700 nM (active); in assay [2], 83.3 nM (active); in assay [3] it was 2640 nM (active); in assay [4], 662 nM (active); in assay [5] it was 2090 nM (active); in assay [8], 833 nM (active). For the same compound, the results for the Potency in assay [6] and in [7] were 13200 nM (active) and 10.5 nM (active), respectively.
`O=C(O)CCCCC(CCSCc1ccccc1)SCc1ccccc1` (stereo not drawn): the Potency entry in [1] and in assay [3] was “inactive” each time. Besides, the Potency in [2] was 13200 nM (active). For the same compound, the viability in assay [9] is 120%.
For `CC(=O)N[C@H]1[C@@H]([C@H](O)[C@H](O)CO)OC(C(=O)O)=C[C@@H]1N=C(N)N`, the Potency entry in assay [1], in assay [2], in assay [3], in assay [8] and in assay [7] was “inactive” each time.
Turning to `CNC(=O)c1cccc(-c2ccc3c(N4CCOC[C@H]4C)nc(N4CCOC[C@H]4C)nc3n2)c1`, the Potency in [1] was 18.7 nM (active); in assay [2], 11.8 nM (active); in assay [5] it was 5900 nM (active); in assay [8] it was 105 nM (active); in assay [9], 66.2 nM (active); in assay [6], 469 nM (active). Further, in assay [4], the viability (% of DMSO) was 66.1% (active).
Regarding `C=CCNC1=C2C[C@@H](C)C[C@H](OC)[C@@H](O)[C@@H](C)C=C(C)[C@H](OC(N)=O)[C@@H](OC)C=CC=C(C)C(=O)NC(=CC1=O)C2=O`, the Potency is 418 nM (active) in [1]; 26.4 nM (active) in assay [2]; 235 nM (active) in [3]; 833 nM (active) in assay [4]; 526 nM (active) in assay [5]; 1320 nM (active) in assay [8]. The Potency in [9] is 833 nM (active); in assay [6] it was 833 nM (active); in assay [7], 2640 nM (active).
Take `COc1cc(N2CCC(C(N)=O)CC2)ccc1Nc1nc(N)c(Cl)c(Nc2ccccc2S(=O)(=O)C(C)C)n1`: the Potency in [1] is 743 nM (active); in assay [2] it was 14.8 nM (active); in assay [3], 2960 nM (active); in assay [4] it was 209 nM (active); in assay [5], 935 nM (active); in assay [8], 5900 nM (active). Besides, the Potency in assay [7] was 93.5 nM (active).
Consider `COc1cc(OC)c(C=CS(=O)(=O)Cc2ccc(OC)c(NCC(=O)O)c2)c(OC)c1`, for which the Potency in [1] was 469 nM (active); in [2] it was 46.9 nM (active); in assay [3] it was 209 nM (active); in [4], 264 nM (active); in [5], 590 nM (active); in [8] it was 332 nM (active). In addition, the Potency in assay [9] was 235 nM (active); in assay [7], 833 nM (active).
In the case of `CCOC(=O)N1CCN([N+]([O-])=NOc2ccc([N+](=O)[O-])cc2C#N)CC1`, the Potency was 1180 nM (active) in assay [1]; 590 nM (active) in [2]; 526 nM (active) in [3]; 590 nM (active) in assay [4]; 833 nM (active) in assay [5]; 418 nM (active) in assay [8]. The Potency in assay [6] was 833 nM (active).
As to `COc1cc([C@@H]2c3cc4c(cc3[C@H](O)[C@H]3COC(=O)[C@@H]23)OCO4)cc(OC)c1OC`, the Potency is 148 nM (active) in assay [1]; 66.2 nM (active) in assay [2]; 83.3 nM (active) in [3]; 46.9 nM (active) in assay [4]; 29.6 nM (active) in [5]; 187 nM (active) in assay [8]. The Potency in [9] is 59 nM (active); in assay [7], 83.3 nM (active).
Take `CC(=O)[C@]1(O)Cc2c(O)c3c(c(O)c2[C@@H](O[C@H]2C[C@H](N)[C@@H](O)[C@H](C)O2)C1)C(=O)c1ccccc1C3=O`: the Potency in assay [1] is 187 nM (active); in assay [2], 1320 nM (active); in assay [4], 166 nM (active); in [5] it was 132 nM (active); in assay [8], 418 nM (active); in [9] it was 187 nM (active). Also, in [6], the Potency is 264 nM (active).
